Shown are actives, neighbours in structure and some others; about 2.2% of the full set was active somewhere.
RTF Ca sens inh – cardiac RTF calcium desensitization | P19429+P45379 | 0.12% of 340,000 active | IANBD-labeled cardiac RTF, Ca2+ fluorescence | inhibition, % at 7.15 µM;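 active = inhibition above the mean inhibition of all tested compounds plus 3 SD, cut at about 17% in these data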;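 note: assay run at fixed EC70 calcium of 1.6 mM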
RTF Ca sens act – cardiac RTF calcium sensitization. 0.24% of 340,000 active. activation, % at 7.2 µM. IANBD-labeled TnC RTF fluorescence at EC20 calcium; 0% EC20 calcium, 100% full calcium;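 active = activation above the mean over all tested compounds plus 3 SD, cut at about 30% in these data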;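 note: rise in fluorescence read as greater calcium sensitivity of cardiac thin filaments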
CRFR2-BP ag – agonists of human CRF-binding protein/CRF-R2 receptor complex. activation, % at 13.2 µM. HEK293 CRF-R2/CRF-BP, calcium dye fluorescence (FLIPR); percent of saturating CRF peptide response. 0.46% of 350,000 active;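 active = activation of at least 50%, plus an integration ratio under a set limit after plate pattern correction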;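 note: plate controls were neutral control wells without compound for no effect and CRF at EC100 for full effect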
CRFBP-R2 block – antagonists of CRF-binding protein/CRF-R2 receptor complex | 0.59% of 350,000 active | inhibition, % at 11.8 µM | AID 588475 | HEK293 CRF-R2/CRF-BP, CRF-induced calcium fluorescence;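 active = inhibition of the ligand-induced calcium signal above about 50% at the single tested concentration, limit read from the data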
Myeloid diff MLP – compounds promoting myeloid differentiation; ER-HoxA9 myeloid progenitors, lysozyme-GFP differentiation, flow cytometry; 1% of 360,000 active; calls only at 10 µM;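 active = normalized GFP-positive differentiation at or above the plate's own cutoff, the solvent-only control mean plus 3 SD; inconclusive = no clear call, values can overlap the other calls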;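 note: cells exposed to compound for four days before flow analysis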
* marks the source's active call; other numbers are inactive results; i = inactive; ? = inconclusive; / = no result given; + = active, no number; ! = repeats disagree.

SMILES	RTF Ca sens inh	RTF Ca sens act	CRFR2-BP ag	CRFBP-R2 block	Myeloid diff MLP
CN(C)CCN(C(=O)COc1ccc(Cl)cc1)c1nc2cc3c(cc2s1)OCO3	0.6	3.9	3.7	-19.1	i
COc1ccc(CNCCc2ccc3c(c2)OCO3)cc1Br	2.3	3.4	0.7	-14.4	i
O=C(O)c1cccc2c1NC(C(=O)O)C1CC(Sc3ccccc3[N+](=O)[O-])C(Cl)C21 (stereo not drawn)	55.5*	-37.3	0.6	32.9	i
O=C([O-])c1ccc(-[n+]2c(-c3ccccc3)cc(-c3ccccc3)cc2-c2ccccc2)cc1	-14.6	0.9	-0.6	-6.9	i
Nc1c(Br)cc2c3c(cccc13)-c1ccccc1-2	/	/	34.3	-70.6	/
O=C1NC(=O)N(c2ccc3c(c2)OCO3)C(=O)/C1=C/c1ccc(N2CCCCC2)o1	-80.9	78.4*	35.0	-19.1	i
CCOC(=O)c1ccc2[nH]c(-c3ccc(S(=O)(=O)F)cc3)cc(=O)c2c1	-1.7	-1.2	4.7	8.5	+
CCN(CC)c1ccc(/C=C2\C(=O)NC(=S)N(C)C2=O)o1	-77.8	53.4*	57.9*	-23.5	+
CN1Cc2c(c(C#N)c(N)n(C)c2=S)CC1(C)C	-75.7	50.1*	10.4	-7.8	i
CCN(CC)c1ccc(N=Cc2c(O)n(-c3ccccc3)c(=O)[nH]c2=O)cc1	-4.8	3.0	9.8	-41.1	i
CC12CC(=O)C3C(CCC4CC(=O)C=CC43C)C1CCC2=O (stereo not drawn)	2.0	-3.2	0.7	0.3	?
CCn1c(O)c(C=Nc2ccc(N3CCOCC3)cc2)c(=O)n(CC)c1=S	-11.9	130.5*	97.0*	-159.0	i
CCn1c(O)c(C=Nc2ccc(N3CCOCC3)c(Br)c2)c(=O)n(CC)c1=S	-5.2	-2.0	99.5*	-125.9	i
COC(=O)C1=C(c2ccc(OC(F)(F)F)cc2)C[C@@H]2CC[C@H]1N2C(=O)NCc1cc(C)oc1C(F)(F)F	-2.0	-10.4	0.6	18.5	i
COC(=O)C(O)(c1ccc(NC(=S)NC(=O)c2ccc(Cl)cc2Cl)cc1)C(F)(F)F (stereo not drawn)	-2.3	2.8	36.6	-108.6	i
O=c1[nH]c(=O)n(-c2ccccc2)c(O)c1/C=C/C=Nc1ccccc1	-70.9	78.5*	28.1	-50.7	i
CC(C)C(O)(C(=O)OCC1=CCN2CCC(O)C12)C(C)O (stereo not drawn)	/	/	/	/	i
CCC1(C)OC(c2ccccc2)=C/C(=C/C=C2C(=O)NC(=O)NC2=O)O1 (stereo not drawn)	-162.9	123.3*	37.7	-73.1	i
C=CCN1C(=O)/C(=C/c2ccc(N3CCOCC3)o2)C(=O)NC1=S	-35.3	66.5*	18.5	-1.1	i
CC1=C(C)CN2CC(C#N)=C(N)C2C1 (stereo not drawn)	/	/	/	/	i
CCn1c(O)c(/C=N/N2CCOCC2)c(=O)n(CC)c1=S	0.0	9.8	-1.4	-2.3	i
COC(=O)C1=C(c2cc3ccccc3s2)C[C@@H]2CC[C@H]1N2C(=O)NCCNC(C)=O	-20.2	0.4	-1.6	-3.6	i
O=C1NC(=O)N(c2ccc(Cl)cc2)C(=O)/C1=C/c1coc2ccc(O)cc2c1=O	-0.8	-0.9	3.1	-2.0	+
O=[N+]([O-])c1ccc(-[n+]2c(-c3ccccc3)cc(-c3ccccc3)cc2-c2ccccc2)cc1	2.7	0.8	69.3*	-18.6	i
CCOc1ccc(-n2c(O)c(C=Nc3ccc(N(CC)CC)cc3)c(=O)[nH]c2=O)cc1	-3.0	14.7	101.7*	-146.3	i
SMILES	RTF Ca sens inh	RTF Ca sens act	CRFR2-BP ag	CRFBP-R2 block	Myeloid diff MLP
O=C1NC(=O)N(c2ccc3c(c2)OCO3)C(=O)/C1=C\c1ccc(-c2ccccc2C(=O)O)o1	7.9	-0.8	3.7	8.6	i
C[C@@H]1CCC2[C@@H](C)C(=O)O[C@@H]3OC4(C)CCC1[C@@]23OO4 (stereo partly drawn)	/	/	0.9	-6.1	/
COc1ccc(Cn2c(O)c(/C=N/NC(=O)c3ccccc3)c(=O)[nH]c2=O)cc1	2.3	-4.9	-0.5	54.8*	i
Cc1cccc(NC(=O)COC(=O)c2cc(C)n(C3CC3)c2C)c1	-2.8	-1.6	-0.7	-3.5	i
O=c1[nH]c(O)c(/C=C2\C=Nc3ccc(OCc4ccccc4)cc32)c(=O)[nH]1	-64.1	47.6*	38.3	-37.2	i
C[C@]12C[C@H](O)[C@@H](O)C[C@@H]1CC[C@@H]1[C@@H]2CC[C@]2(C)C(=O)CC[C@@H]12	/	/	/	/	i
COC(=O)C1=C(c2cccc(OC)c2OC)C[C@@H]2CC[C@H]1N2C(=O)NCc1ccco1	-4.0	17.4	1.0	7.3	i
C[C@@H]1CC[C@H]2[C@@H](C)C(=O)O[C@@H]3O[C@@]4(C)CC[C@@H]1[C@]32OO4	-2.6	5.9	4.7	-11.7	+
C[C@@H]1CN([C@H](C)CO)C(=O)CCCn2nncc2CO[C@@H]1CN(C)C(=O)Oc1ccc2ccccc2c1	/	/	0.9	-19.3	i
O=C1C2CC(CN3CCCCC23)C2CCCCN12 (stereo not drawn)	/	/	/	/	i
Cc1cc(Cl)ccc1OC(C)C(=O)O (stereo not drawn)	20.1*	4.8	-0.7	8.0	i
O=c1[nH]c(=O)n(C2CCCCC2)c(O)c1C=Nc1ccc(N2CCOCC2)cc1	-7.3	7.5	1.6	0.8	i
CCOC(=O)C(O)(c1ccc(NC(=S)NC(=O)c2ccc(Cl)cc2Cl)cc1)C(F)(F)F (stereo not drawn)	-13.0	-1.2	147.8*	-189.8	i
CC(=O)c1ccc2c(c1)C1C(Cl)C(Sc3ccccc3[N+](=O)[O-])CC1C(C(=O)O)N2 (stereo not drawn)	15.8	-18.2	-2.9	30.7	i
CC(C)CCn1c(N)c(C(=O)OCC2CCCO2)c2nc3ccccc3nc21 (stereo not drawn)	6.7	-2.0	0.1	-5.5	+
CCC1(Cc2ccccc2)C(=O)NC(=S)N(C)C1=O (stereo not drawn)	-9.2	0.6	-1.0	3.8	i
CCn1c(O)c(C=NCCN2CCOCC2)c(=O)n(CC)c1=S	-5.8	10.2	-1.5	3.9	i
C=CCn1c(=O)c(C=Nc2c(OC)cccc2[N+](=O)[O-])c(O)n(CCCC)c1=O	-8.2	14.7	-0.9	-13.2	i
COc1cc(/C=C/[N+](=O)[O-])ccc1O	-7.1	-4.9	0.3	-7.2	+
COc1ccc(Cn2c(O)c(/C=N/NC(=O)c3ccncc3)c(=O)[nH]c2=O)cc1	-5.1	0.7	0.5	7.6	i
CCN(CC)c1ccc(C=C2C(=O)N(C)C(=S)N(C)C2=O)o1	-22.5	22.4	88.1*	-92.3	i
C=CCn1c(=O)c(C=Nc2cccc([N+](=O)[O-])c2)c(O)n(CCCC)c1=O	-11.3	4.7	4.1	-20.4	+
Cc1cc(C)cc(N2C(=O)/C(=C\c3ccc(N4CCN(C)CC4)o3)C(=O)NC2=S)c1	/	/	57.4*	-38.6	i
